# Bioassay records as filed in PubChem.
# Compounds with a hit are over-represented: about 2.7% of the library has one in this group of screens.
# HIV Env fusion: blocks HIV Env-driven cell-cell fusion. HeLa-JRFL Env/CEM21 cell fusion, luciferase. inhibition, % at 12.3 µM. 360,000 tested, 1.1% active. AID 651610;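 active = mean replicate inhibition score of at least 50 and every replicate individually at or above 50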;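 note: 0% = plate neutral controls and 100% = maraviroc near 300 nM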
# Wnt bcat act: activators of Wnt/beta-catenin signaling | Wnt/beta-catenin reporter cell assay, activator, plate reader | activation, % at 9.35 µM | 300,000 tested, 1.2% active; in the data active = activation above about 30%, passing the limit was not always enough;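 note: 0% = neutral control wells and 100% = positive control wells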
# MITF TRPM1 HTS: activators of MITF-driven TRPM1 promoter activity in SK-MEL-5 cells. SK-MEL-5 TRPM1-promoter luciferase, 24 h; % of positive control, neutral wells = 0. activation, % at 12.5 µM. 300,000 tested, 0.75% active;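 active = mean activation of at least 80% with every replicate also reaching 80%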;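 note: 0% = neutral control wells and 100% = parthenolide positive control wells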
# CFTR F508del cor: correctors of CFTR F508del function in bronchial epithelial cells. CFBE cells, YFP halide quenching; stimulated with forskolin plus potentiator P3; % fluorescence drop versus neutral controls. activity (quench increase), % at 7.58 µM. 350,000 tested, 0.36% active. AID 720511;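 active = mean added fluorescence quench of at least 8% versus neutral control, with both replicates also reaching 8%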;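 note: cells transiently co-express mutant CFTR-F508del with the halide-sensitive YFP; corrector assay measuring rescue of mutant channel to the surface after 24 h compound exposure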
# GSIS activator: GLuc luminescence reporter in INS-1E cells, primary screen for activators of glucose-dependent secretion of insulin; INS-1E GLuc reporter insulin secretion, 2-3 h; activation, % at 16.6 µM; 370,000 tested, 0.61% active;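 active = lowest replicate activation of at least 40%, so every replicate reaches that level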;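 note: 0% = median of neutral control wells and 100% = median of IBMX positive control wells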
# * = called active by the depositor; i = inactive; / = no result shown; ! = a repeat was not active; [ ] = another dose, or the depositor's remark.
SMILES,HIV Env fusion,Wnt bcat act,MITF TRPM1 HTS,CFTR F508del cor,GSIS activator
CCCc1cc(NCCCn2ccnc2)n2nc(C)c(-c3ccccc3)c2n1,3.7,32.2*,-2.7,-3.6,-32.4
COc1ccc(C(O)(CCC(C)C)C(CN2CCOCC2)c2ccccc2)cc1 (stereo unspecified),73.0*,-3.1,-10.9,1.7,16.0
Cc1ccc(S(=O)(=O)N(CCCc2c(C)nc(N)[nH]c2=O)Cc2ccc([N+](=O)[O-])cc2)cc1,4.0,-1.4,/,0.8,-14.2
Cc1cc(N/N=C/c2ccccc2O)c2ccccc2n1,-4.3,-19.1,/,15.9*,-2.8
Cc1ccc(OCC(=O)Nc2cc(C(C)(C)C)on2)cc1C,16.5,9.0,27.0,3.2,-37.7
Cc1ccc(CNc2ccc([N+](=O)[O-])cc2C(N)=O)cc1,-242.9,19.6,106.0*,-2.9,5.4
COc1ccc2nc(NC(=O)Nc3ccccc3)sc2c1,i,56.3*!,68.0,-14.7,-8.9
CCC(C)(C)c1ccc(Oc2cccc(C(=O)O)c2)cc1,-8.1,22.2,41.7,-4.5,37.8
CN1c2ccc(C#Cc3cccnc3)cc2[C@H]2[C@H](CCN2C(=O)c2cccnc2)[C@@H]1CO,/,/,/,1.2,-3.0
C=CCn1c(C)cc(-c2csc(NC(=O)C3=COCCO3)n2)c1C,-4.1,-13.9,119.6*,-0.7,1.6
CCCn1c(C)nc2c(c1=O)c1nc3ccccc3nc1n2CCC1=CCCCC1,-23.5,/,/,/,60.7*
CCc1noc(C)c1C(=O)OC(C)C(=O)c1c(C)[nH]c2ccccc12 (stereo unspecified),/,46.9*,-12.8,1.0,-57.8
Clc1ccc(-c2cc3ccccc3[nH]2)cc1,-38.9,42.3*,/,/,-30.1
Clc1ccc(CN=C2Nc3ccccc3CS2)cc1,-241.2,63.6*,/,/,/
C=CCn1c(SCC(=O)NCCc2ccccc2)nc2c([nH]c3ccccc32)c1=O,57.5*,3.8,-3.0,1.3,-0.2
COc1cccc(-c2nc3sc4c(c3c(=O)[nH]2)CCCCC4)c1,-304.6,/,114.3*,/,29.7
COc1ccc(-c2noc(CCCC(=O)O)n2)cc1,84.4*,/,/,/,/
O=C(COc1ccc(Br)cc1CO)Nc1ccccc1F,/,1.6,102.4*,/,4.9
CCc1sc(C(=O)Nc2ccc3c(c2)OCCO3)cc1Br,-324.5,43.2*,104.2*,-0.1,-13.2
C=C(CCC(=O)c1ccccc1)C(=O)c1ccccc1,-2.7,59.8*,-5.2,/,/
Fc1ccc(CNCc2ccccc2Cl)cc1,4.2,34.0*,17.3,-3.2,-0.7
O=C(NCC(c1cccs1)N1CCOCC1)c1cc(=O)[nH]c2ccccc12 (stereo unspecified),/,0.2,-4.8,-2.0,14.9
O=C(CCN1CCCCC1)N[C@H]1CC[C@H](CCn2cc(-c3ccccc3)nn2)O[C@@H]1CO,77.5*[16.7 µM],/,/,-2.3,11.1
COc1ccccc1C#Cc1ccc2c(c1)[C@@H]1[C@@H](CCN1S(=O)(=O)c1ccc(F)cc1)[C@@H](CO)N2,/,/,/,-0.5,3.9
C[C@@H]1CN([C@H](C)CO)S(=O)(=O)c2ccc(C3=CCCCC3)cc2O[C@@H]1CN(C)S(=O)(=O)c1ccc(F)cc1,58.0*[16.7 µM],/,/,-3.7,0.8
SMILES,HIV Env fusion,Wnt bcat act,MITF TRPM1 HTS,CFTR F508del cor,GSIS activator
Fc1ccc2cnc(-c3ccccc3F)cc2c1,-113.1,12.2,26.8,1.6,36.5
CCOc1ncccc1C(=O)OCC(=O)Nc1ccc2c(c1)CCC2,-12.5,-5.1,0.1,0.2,-9.6
N#Cc1c(NC(=O)c2ccccc2)sc2c1CCC2,i,/,43.5,/,/
O=C(Nc1nnc(-c2ccccc2F)s1)C1CCCO1 (stereo unspecified),-276.3,51.2*,66.2,/,/
COc1ccccc1CCn1cnc(-c2cccc(F)c2)c1C(C)C,-1.4,-4.0,/,1.5,64.2*
COCC(=O)Nc1ccc2c(c1)C(=O)N(C)[C@H]1CC[C@@H](CC(=O)NCC3CC3)O[C@H]1CO2,16.8[16.7 µM],/,/,-1.5,7.7
CCN1CCN(c2ccc(S(=O)(=O)N3CCCCC3)cc2NC(=O)Cc2c(F)cccc2Cl)CC1,-1.6,0.7,5.1,0.1,4.4
Cc1ccc(C(=O)NCCC(=O)N2CCOCC2)cc1,-4.4,37.0*,44.6,-0.6,-6.3
CNc1cc(Cl)nc(SC)n1,9.4,-1.0,-1.0,-0.5,8.9
Nc1ccc(NC(=O)NC2CCCCC2)cc1,-5.6,4.9,-7.6,0.9,8.9
O=C(Nc1nc(-c2ccccc2)cs1)c1ccccc1NS(=O)(=O)c1ccc(F)cc1,64.3*,-25.3,-69.0,/,-49.5
C[C@@H]1CN([C@H](C)CO)C(=O)c2cccc(NC(=O)C3CCOCC3)c2O[C@H]1CN(C)C(=O)Nc1cccc2ccccc12,-4.6[16.7 µM],/,/,4.6,-3.0
COCCNC(=O)C[C@H]1CC[C@H](NC(=O)NC2CCCC2)[C@@H](CO)O1,-22.6[16.7 µM],/,/,-2.6,4.5
CCN1CCN(S(=O)(=O)c2ccc(Cl)c(C(=O)Nc3ccccc3N3CCCCC3)c2)CC1,7.3,-10.6,-8.4,1.2,-22.9
C[C@@H]1CN([C@@H](C)CO)C(=O)c2cccc(NC(=O)Nc3ccc4c(c3)OCO4)c2O[C@@H]1CN(C)S(=O)(=O)c1cccs1,/,/,/,-3.8,-4.3
COC(=O)c1ccc(-c2ccc(OC)c([C@H]3[C@H]4C=CC[C@@H](C)[C@@H]4C(=O)N3Cc3ccccc3)c2)cc1,64.0*,2.3,26.4,1.6,-18.0
CN(C)c1ccc(C=NN2CCCCCC2)cc1,-27.2,-2.9,56.3,0.9,/
COc1ccc2c3c([nH]c2c1)[C@@H](CO)N(C(=O)NC(C)C)CC31CCN(C(=O)NC(C)C)CC1,-0.5[16.7 µM],/,/,2.1,-5.8
CCOc1ccccc1Nc1cc2n(c(=O)n1)CCc1cc(OC)c(OC)cc1-2,11.7,-0.7,-3.0,3.7,76.1*
C[C@H](CO)N1C[C@H](C)[C@H](CN(C)C(=O)Nc2ccc(F)cc2)Oc2ccc(NC(=O)Nc3ccc4c(c3)OCO4)cc2C1=O,-3.0[16.7 µM],/,/,1.4,-0.4
COCCNC(=O)C[C@@H]1C[C@@H]2c3cc(NC(=O)Nc4ccccc4F)ccc3O[C@@H]2[C@@H](CO)O1,30.4[16.7 µM],/,/,1.8,-0.1
Cc1cccnc1NC(=O)c1cc2ccccc2oc1=O,-30.2,47.0*,11.7,2.4,-2.6
CCCNC(=O)N[C@@H]1CC[C@@H](CC(=O)N2CCN(C)CC2)O[C@H]1CO,-4.4[16.7 µM],/,/,-1.4,23.1
COC(=O)C(C)N(C(=O)c1cccc(Cl)c1)c1c(C)cccc1C (stereo unspecified),5.1,/,-16.9,/,-18.8
Cc1ccc(NC(=O)C(c2ccccc2)N2CCN(CC(=O)N3CCOCC3)CC2)cc1 (stereo unspecified),-17.2,33.1*,22.2,-0.2,/
SMILES,HIV Env fusion,Wnt bcat act,MITF TRPM1 HTS,CFTR F508del cor,GSIS activator
O=C(CN1CCN(Cc2ccc(Cl)cc2)CC1)N/N=C/c1cccc(F)c1,22.1,43.4*,/,0.1,/
COCC(=O)Nc1ccc2c(c1)C(=O)N(C)[C@H]1CC[C@H](CC(=O)NC3CCCC3)O[C@@H]1CO2,5.8[16.7 µM],/,/,0.6,11.1
CCCn1c(CN2CCN(C(=O)OCC)CC2)nc2cc(NC(=O)CC)ccc21,-21.3,-2.3,-10.7,8.6*,-11.1
C=C(C)CNC(=S)Nc1nc2c(cc1C(=O)OCC)CCCC2,-16.0,29.6,83.1*,/,20.2
Cc1ccc(S(=O)(=O)Nc2ccc3c(c2)C(=O)N([C@H](C)CO)C[C@H](C)[C@@H](CN(C)C(=O)Nc2ccccc2)O3)cc1,/,/,/,-0.5,15.8
CCC(=O)Nc1nc(-c2ccccc2)ns1,-100.2,/,/,/,/
C[C@@H]1CN([C@H](C)CO)S(=O)(=O)c2ccc(C#Cc3ccc(F)cc3)cc2O[C@H]1CN(C)C(=O)NC1CCCCC1,39.2[16.7 µM],/,/,7.2,-6.0
